Potency and affinity values are given separately. A number with no mark means an inactive call.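 The calls were made as follows: active = Loss of cell signal with fitted half-effect dose at or below twice the top valid tested dose; inconclusive = Poor fit, or flat fit from -70 to -30 percent; inactive = Half-effect above limit, rising signal, or flat within 30 percent.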

This assay can be described thus: HEK293T cell cytotoxicity, dose response, cytotoxicity control for HIV Vif inhibitor project, cherry-picks (AID 652208).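 Also: 0% = median neutral control wells and -100% = median staurosporine control wells.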 Particulars: HEK293T viability, CellTiter-Glo luminescence, 24 h; series mostly up to 26 µM; activity change, negative = cytotoxicity: at the top concentration.
As to `COc1cccc(N2CCN(C(=O)c3ccc(CS(=O)c4ccc(C)cc4)o3)CC2)c1` (centres undefined), the “activity change, negative = cytotoxicity” value was -14.4%.
For `Cc1ccc(C(C)C)c(OCC#CCN2CCOCC2)c1`, the “activity change, negative = cytotoxicity” value was 2.59%.
Take `CCN(CC)C1Oc2cc3c(cc2C(c2cc(OC)c(OC)c(OC)c2)C1C)OCO3` (centres undefined): the “activity change, negative = cytotoxicity” value is -18.4%.
For the molecule `O=C(NCC1CC1)NC(=O)c1c(F)cccc1Cl`, the “activity change, negative = cytotoxicity” value was 2.39%.
On to `CC(C)C(c1nnnn1CC1CCCO1)N1CCN(C2CCCC2)CC1` (centres undefined), for which the “activity change, negative = cytotoxicity” value is -1.94%.
The value for `CCOc1ncccc1C(=O)OCc1ccccc1` was -8.04%.
Then `COc1cc(Nc2nc3ccccc3n3nnnc23)cc(OC)c1OC`, with -9.03%; and `COc1ccc(-c2cc(C(=O)Nc3cnn(Cc4ccccc4C)c3)no2)cc1OC`, with -10.7%; and `Cc1c(NC(=O)c2cc3ccccc3oc2=O)c(=O)n(-c2ccccc2)n1C`, with 6.31%.
The value for `CC(C)CC(=O)Nc1ccc(-c2nnn(CC(=O)NCc3ccco3)n2)cc1` was -7.25%.
Regarding `N#Cc1c(C(F)(F)F)cc(-c2ccco2)nc1SCc1ccncc1`, the “activity change, negative = cytotoxicity” value is -16.7%.
As to `COc1cc(NC(=O)c2ccc(C)cc2C)ccc1NC(=O)c1cccs1`, the “activity change, negative = cytotoxicity” value was -17.1%.
Then `N#Cc1c2ccc(OCC(N)=O)cc2n2ccccc12`, with -2.27%.
The value for `CCN(C(=O)COc1ccc(C)cc1OC)c1cccc2ccccc12` was -0.891%.
The value for `CCCCCCOC(=O)C(C#N)c1nc2ccccc2nc1N1CCOCC1` (centres undefined) was 8.63%; that for `Cc1nnc(NC(=O)CSc2nnc(NC(=O)C(C)(C)C)s2)s1` was 7.39%; that for `COc1cc(-c2cnc3c(NC=O)cc(-c4ccccc4)cn23)cc(OC)c1OC` was -9.14%.
With `Cc1ccc(NC(=O)/C=C/c2ccco2)nc1`, the “activity change, negative = cytotoxicity” value is -17.1%.
The value for `Cc1ccc(Nc2nc(N)nc(CSc3nnc(-c4ccncc4)o3)n2)cc1` was -4.38%.
